The values that follow come from PubChem BioAssay.

Active and inactive are the calls of the source.

A short description of experiment [1]: small molecules captured by biotinylated probe aFSTL3 – biochemical, small-molecule microarray, fluorescence 635/667, stem cell growth factor project, primary screen (AID 1064).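 Further: measures binding of the biotinylated anti-FSTL3 antibody to printed compounds.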 The conditions noted are these: higher = more signal.
A short description of experiment [2]: binders from COS7 lysate, DM2A8 probe, primary screen, torsin A project, cell lysate, small-molecule microarray, fluorescence 635/667 (AID 1065). The conditions noted are these: higher = more signal, COS7 lysate expressing mutant human TOR1A.
Experiment [3] can be described thus: small molecules captured by biotinylated probe aFGF2 – biochemical, small-molecule microarray, fluorescence 635/667, stem cell growth factor project, primary screen (AID 1067).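 Further: measures binding of biotinylated aFGF2 protein to printed compounds on slides; z-score merges feature fluorescence and signal-to-noise across triplicate slides.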 The conditions noted are these: higher = more signal.
Experiment [4] can be described thus: small molecules captured by biotinylated probe aFGF10 – biochemical, small-molecule microarray, fluorescence 635/667, stem cell growth factor project, primary screen (AID 1071).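 Further: score merges 667 nm spot intensity and signal to noise from triplicate slides.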 Particulars: higher = more signal.
The target in experiment [5] is Neurogenic locus notch homolog protein 2 (Homo sapiens) (UniProt Q04721). As to the kind of experiment: small molecules binding Notch2 protein – biochemical, small-molecule microarray, 635 nm fluorescence, stem cell growth factors, primary screen (AID 1073). The conditions noted are these: higher = more signal.
Chain of Neurogenic locus notch homolog protein 2 (Homo sapiens) (Q04721 whole entry, looked up, canonical isoform): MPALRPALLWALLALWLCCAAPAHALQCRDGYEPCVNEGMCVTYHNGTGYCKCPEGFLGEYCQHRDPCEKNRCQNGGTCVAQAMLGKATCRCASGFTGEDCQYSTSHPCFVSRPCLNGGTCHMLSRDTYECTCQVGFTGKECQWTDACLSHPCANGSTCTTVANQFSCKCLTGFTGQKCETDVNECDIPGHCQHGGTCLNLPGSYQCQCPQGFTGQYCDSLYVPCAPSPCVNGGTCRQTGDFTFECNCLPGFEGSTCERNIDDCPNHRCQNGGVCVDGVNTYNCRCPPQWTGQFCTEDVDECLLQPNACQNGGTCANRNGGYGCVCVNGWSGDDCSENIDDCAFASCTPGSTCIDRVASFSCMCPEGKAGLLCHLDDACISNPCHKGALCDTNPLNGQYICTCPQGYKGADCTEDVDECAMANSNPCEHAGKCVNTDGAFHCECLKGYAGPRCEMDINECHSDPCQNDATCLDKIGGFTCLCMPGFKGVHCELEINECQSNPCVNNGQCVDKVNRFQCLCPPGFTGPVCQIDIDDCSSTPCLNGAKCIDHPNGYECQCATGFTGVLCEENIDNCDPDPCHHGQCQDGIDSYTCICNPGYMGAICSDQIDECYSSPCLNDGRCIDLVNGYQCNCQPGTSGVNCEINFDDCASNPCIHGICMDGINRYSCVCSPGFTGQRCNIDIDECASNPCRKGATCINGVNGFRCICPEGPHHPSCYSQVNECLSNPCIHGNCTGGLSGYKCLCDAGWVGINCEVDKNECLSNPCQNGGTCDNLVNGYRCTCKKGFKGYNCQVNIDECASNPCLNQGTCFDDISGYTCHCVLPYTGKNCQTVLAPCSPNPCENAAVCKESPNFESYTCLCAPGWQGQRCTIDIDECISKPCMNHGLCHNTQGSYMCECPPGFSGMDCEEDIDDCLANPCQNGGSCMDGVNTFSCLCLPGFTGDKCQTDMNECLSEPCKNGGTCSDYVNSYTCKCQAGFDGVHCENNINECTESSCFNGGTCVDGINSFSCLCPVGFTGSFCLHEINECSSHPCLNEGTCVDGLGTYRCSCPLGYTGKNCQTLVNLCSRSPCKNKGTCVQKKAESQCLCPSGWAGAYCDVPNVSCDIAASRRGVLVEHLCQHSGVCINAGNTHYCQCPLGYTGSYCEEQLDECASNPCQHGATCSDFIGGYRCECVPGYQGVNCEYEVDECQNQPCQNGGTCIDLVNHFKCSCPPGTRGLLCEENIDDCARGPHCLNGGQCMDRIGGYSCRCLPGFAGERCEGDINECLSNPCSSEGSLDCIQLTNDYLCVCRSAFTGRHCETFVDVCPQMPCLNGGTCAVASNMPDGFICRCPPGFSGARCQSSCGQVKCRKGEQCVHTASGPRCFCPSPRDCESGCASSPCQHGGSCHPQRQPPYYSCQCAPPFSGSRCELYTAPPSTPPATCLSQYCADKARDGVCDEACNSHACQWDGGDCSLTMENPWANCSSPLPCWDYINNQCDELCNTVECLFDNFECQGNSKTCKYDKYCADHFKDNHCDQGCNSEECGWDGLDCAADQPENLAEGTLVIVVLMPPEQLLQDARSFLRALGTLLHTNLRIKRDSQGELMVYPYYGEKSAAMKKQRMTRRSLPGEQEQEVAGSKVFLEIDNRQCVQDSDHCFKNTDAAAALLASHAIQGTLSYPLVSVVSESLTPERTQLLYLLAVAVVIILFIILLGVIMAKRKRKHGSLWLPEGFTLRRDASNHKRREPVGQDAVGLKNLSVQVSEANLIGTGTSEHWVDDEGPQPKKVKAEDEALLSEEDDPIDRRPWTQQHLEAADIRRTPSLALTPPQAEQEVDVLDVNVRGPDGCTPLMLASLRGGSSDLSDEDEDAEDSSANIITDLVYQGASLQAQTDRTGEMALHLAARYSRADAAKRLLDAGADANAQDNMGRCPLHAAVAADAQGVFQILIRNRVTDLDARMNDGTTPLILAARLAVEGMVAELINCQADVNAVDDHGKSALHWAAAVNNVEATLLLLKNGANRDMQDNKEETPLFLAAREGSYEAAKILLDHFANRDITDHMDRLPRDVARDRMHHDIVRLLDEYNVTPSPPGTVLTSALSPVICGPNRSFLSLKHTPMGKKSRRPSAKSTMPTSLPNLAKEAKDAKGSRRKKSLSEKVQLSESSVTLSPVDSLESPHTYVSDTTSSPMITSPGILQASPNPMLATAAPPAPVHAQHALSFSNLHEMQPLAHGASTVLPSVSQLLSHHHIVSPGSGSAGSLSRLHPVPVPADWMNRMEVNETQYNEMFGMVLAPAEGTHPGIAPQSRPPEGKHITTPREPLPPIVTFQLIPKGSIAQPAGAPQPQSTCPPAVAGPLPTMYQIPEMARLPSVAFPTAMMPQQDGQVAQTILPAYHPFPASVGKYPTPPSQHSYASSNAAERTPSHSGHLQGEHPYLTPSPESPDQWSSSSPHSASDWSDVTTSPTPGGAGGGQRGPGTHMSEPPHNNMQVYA
Experiment [6] has as its target Pro-neuregulin-1, membrane-bound isoform (Homo sapiens) (UniProt Q02297). Nature of the experiment: small molecules binding neuregulin-1 protein – biochemical, small-molecule microarray, fluorescence 635/667, psychiatric disease protein project, primary screen (AID 1075).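 Further: score combines 667 nm spot fluorescence with signal to noise.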 The conditions noted are these: NRG1 binding, 635 nm fluorescence, higher = more signal.
Experiment [7] deals with Neuregulin-1 EGF-like domain. As to the kind of experiment: small molecules binding NRG1 EGF domain – biochemical, small-molecule microarray, 635 nm fluorescence, primary screen (AID 1081).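 Further: binding of the protein to compounds printed on small-molecule microarray slides.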 The conditions noted are these: higher = more signal.
Experiment [8] in a line: FRG1 expression reporter modulators in myotubes – cell-based, C2C12 myotubes, firefly/Renilla luciferase, luminescence, FRG1 inhibition for FSHD, primary screen (AID 1084). The conditions noted are these: FRG1 promoter luciferase, higher = more signal, called active from +8 up or from −8 down.
Experiment [9] is described as follows: small molecules captured by biotinylated probe aFST – biochemical, small-molecule microarray, fluorescence 635/667, stem cell growth factor project, primary screen (AID 1086).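 Further: score merges 667 nm fluorescence with signal-to-noise of each printed compound spot.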 The conditions noted are these: higher = more signal.
Experiment [10] in a line: binders of probe aHhip on microarray, primary screen, stem cell growth factor project, biochemical, small-molecule microarray, fluorescence 635/667 (AID 1087).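 Further: score merges spot fluorescence at 667nm with spot signal to noise ratio.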 The conditions noted are these: higher = more signal.
Experiment [11] concerns PRMT1 (protein arginine N-methyltransferase 1). Nature of the experiment: small molecules binding arginine methyltransferase PRMT1 – biochemical, small-molecule microarray, 635 nm fluorescence, primary screen (AID 1088).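 Further: binding of Prmt1 protein to compounds spotted on small-molecule microarray slides.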 The conditions noted are these: higher = more signal.
Experiment [12] is described as follows: growth effects on S. cerevisiae YJM789 – YJM789 clinical isolate, OD600, 24 h, basal, primary screen (AID 1089).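 Further: growth of clinical yeast isolate S. cerevisiae YJM 789 seeded 1000 cells per well; test concentration not given here.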 Particulars: higher = more signal, called active from +8 up or from −8 down.
A short description of experiment [13]: S. pombe growth modifiers, basal conditions – strain 972, OD600, 24 h, no modulator, primary screen (AID 1090).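 Further: basal condition with compound alone and no growth modifier present; test concentration not given here.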 The conditions noted are these: S. pombe 972 growth, higher = more signal, called active from +8 up or from −8 down.
A short description of experiment [14]: budding yeast growth modifiers under rapamycin – strain BY4716, OD600, 96 h, primary screen (AID 1091). Further: test concentration not given here. The conditions noted are these: S. cerevisiae BY4716 + rapamycin, higher = more signal, called active from +8 up or from −8 down.
For experiment [15], the target named is Torsin-1A-interacting protein 2 (Homo sapiens) (UniProt Q8NFQ8). As to the kind of experiment: small molecules binding lysate-expressed LULL1 – cell lysate, human LULL1 lysate, 635/667 nm fluorescence, primary screen (AID 1092).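 Further: probe is lysate of COS7 cells overexpressing human LULL1; score merges per-feature 667 nm fluorescence with signal-to-noise.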 Particulars: small-molecule microarray, hLULL1 lysate binding, 635 nm fluorescence; higher = more signal.
Chain of Torsin-1A-interacting protein 2 (Homo sapiens) (Q8NFQ8 whole entry, looked up): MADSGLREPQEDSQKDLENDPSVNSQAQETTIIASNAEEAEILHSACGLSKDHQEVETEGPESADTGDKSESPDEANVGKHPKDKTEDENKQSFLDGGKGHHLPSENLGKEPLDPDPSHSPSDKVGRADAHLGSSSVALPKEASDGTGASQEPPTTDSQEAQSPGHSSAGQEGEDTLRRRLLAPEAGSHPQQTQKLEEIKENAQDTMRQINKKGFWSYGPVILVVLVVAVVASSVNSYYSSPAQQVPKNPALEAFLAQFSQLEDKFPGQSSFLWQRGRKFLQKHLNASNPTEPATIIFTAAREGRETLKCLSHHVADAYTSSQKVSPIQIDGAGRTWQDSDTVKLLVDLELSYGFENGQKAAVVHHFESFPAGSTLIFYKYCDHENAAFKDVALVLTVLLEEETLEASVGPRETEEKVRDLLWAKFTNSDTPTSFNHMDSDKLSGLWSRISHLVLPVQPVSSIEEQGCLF
Experiment [16] can be described thus: optical density change of DRC41 E. coli – strain DRC41, OD650, 24 h, E. coli filamentation project, primary screen (AID 1093).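 Further: MC1000 strain lacking acrAB efflux and sulA so SOS filamentation is blocked; test concentration not given here.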 The conditions noted are these: E. coli DRC41 growth, higher = more signal, called active from +8 up or from −8 down.
A short description of experiment [17]: probe aLefty2 binding to arrayed compounds – biochemical, biotinylated probe, 635/667 nm fluorescence, primary screen (AID 1094).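 Further: score merges spot fluorescence near 667 nm with spot signal-to-noise ratio.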 Particulars: small-molecule microarray, higher = more signal.
The subject of experiment [18] is Noggin (protein binding on small-molecule microarray). Nature of the experiment: small molecules binding Noggin protein – biochemical, 635/667 nm fluorescence, primary screen (AID 1095).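 Further: score merges 667 nm feature fluorescence with signal to noise over triplicate slides.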 The conditions noted are these: 635 nm fluorescence, higher = more signal.
For experiment [19], the target named is Neurogenic locus notch homolog protein 3 (Homo sapiens) (UniProt Q9UM47). As to the kind of experiment: small molecules binding NOTCH3 protein – biochemical, 635/667 nm fluorescence, primary screen (AID 1096). The conditions noted are these: small-molecule microarray, 635 nm fluorescence, higher = more signal.
Experiment [20] in a line: probe aEGFR binding to arrayed compounds – biochemical, biotinylated probe, 635/667 nm fluorescence, primary screen (AID 1097).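 Further: probe is a biotinylated anti-EGFR antibody binding compounds printed on slides; score combines fluorescence near 667 nm and signal to noise of each spot.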 The conditions noted are these: small-molecule microarray, higher = more signal.

Chain of Pro-neuregulin-1, membrane-bound isoform (Homo sapiens) (Q02297 whole entry, looked up, the tested form may be a part, canonical isoform): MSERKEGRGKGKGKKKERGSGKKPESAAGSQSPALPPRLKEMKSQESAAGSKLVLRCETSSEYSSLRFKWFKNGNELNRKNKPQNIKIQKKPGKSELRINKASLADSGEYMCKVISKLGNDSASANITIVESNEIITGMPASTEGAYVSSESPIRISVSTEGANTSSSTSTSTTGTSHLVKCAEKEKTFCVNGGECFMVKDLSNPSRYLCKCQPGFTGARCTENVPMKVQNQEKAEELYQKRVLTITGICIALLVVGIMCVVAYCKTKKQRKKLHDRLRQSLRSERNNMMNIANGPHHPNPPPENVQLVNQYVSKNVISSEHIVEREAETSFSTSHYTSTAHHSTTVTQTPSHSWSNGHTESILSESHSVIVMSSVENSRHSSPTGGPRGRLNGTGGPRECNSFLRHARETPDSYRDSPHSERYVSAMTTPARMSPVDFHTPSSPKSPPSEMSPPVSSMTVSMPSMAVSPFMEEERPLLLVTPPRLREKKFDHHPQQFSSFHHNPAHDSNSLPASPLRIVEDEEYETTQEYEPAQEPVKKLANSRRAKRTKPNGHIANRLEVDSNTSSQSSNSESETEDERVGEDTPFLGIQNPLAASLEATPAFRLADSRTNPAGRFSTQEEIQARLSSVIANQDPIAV

On to `COc1cc2c(cc1O)C(C)N(Cc1ccc([N+](=O)[O-])o1)CC2` (stereo not given), for which the composite z-score was 0.182 in experiment [1]; 0.731 in experiment [2]; -0.0138 in [3]; 1.15 in experiment [4]; 1.3 in experiment [5]; 1.53 in experiment [6]. Further, the composite z-score in experiment [7] amounted to 1.08; in [9] it was 0.401; in experiment [10], 0.28; in experiment [11] it was 1.56; in [15], 1.74; in experiment [17] it was 0.136. The composite z-score was 0.142 in [18], 1.07 in experiment [19] and 0.174 in experiment [20]. Also, the z-score in [8] is 0.11 (inactive); in experiment [12] it was -0.337 (inactive); in experiment [13] it was -3.24 (inactive); in experiment [14] it was -1.57 (inactive); in experiment [16], -0.741 (inactive).

As for `CC(C)(C)N1CC=CC23O[C@@H]4C=CCOC(=O)[C@@H]4[C@H]2C(=O)N(CCCCCCO)[C@@H]3C1=O` (stereo not given in full), the composite z-score was 0.0157 in [1]; -0.511 in experiment [2]; -0.178 in [3]; -0.447 in experiment [4]; -0.947 in experiment [5]; -0.574 in experiment [6]. Also, the composite z-score in [7] was 1.36; in [9], -0.867; in [10], -0.284; in experiment [11], -0.911; in experiment [15], 1.39; in experiment [17], -0.101. The composite z-score is -1.27 in experiment [18], -0.729 in experiment [19] and -0.163 in experiment [20]. The z-score in experiment [8] is 0.212 (inactive); in experiment [12], -1.54 (inactive); in [13], -1.27 (inactive); in experiment [14] it was -0.369 (inactive); in [16], -0.351 (inactive).

On to `C=C(C)[C@@H]1CC=C(C(O)C2C=CC3C(=O)N(c4ccccc4)C(=O)C3N2Nc2ccccc2F)CC1` (stereo not given in full), for which the composite z-score in experiment [1] was 0.264; in experiment [2] it was 0.0754; in experiment [3] it was 0.195; in experiment [4], 0.825; in experiment [5] it was 1.63; in experiment [6], 1.94. The composite z-score came to 1.22 in experiment [7]; 1.84 in experiment [9]; 0.18 in experiment [10]; 1.57 in experiment [11]; 3.64 in [15]; 0.0865 in experiment [17]. Moreover, the results for the composite z-score in experiment [18], in experiment [19] and in experiment [20] were 0.443, 1.01 and 0.11, respectively. Moreover, the z-score is -1.51 (inactive) in experiment [8]; 1.59 (inactive) in [12]; 1.09 (inactive) in experiment [13]; 3.06 (inactive) in experiment [14]; -1.48 (inactive) in experiment [16].

For `[N-]=[N+]=NCc1ccccc1C[C@]1(C(N)=O)N=C(c2ccc(OCCCO)cc2)O[C@H]1c1ccccc1`, the composite z-score in [1] was 0.124; in [2], 0.514; in experiment [3], -0.0129; in experiment [4], 0.726; in experiment [5] it was 0.639; in experiment [6], 1.89. The composite z-score is 1.14 in [7]; 1.56 in [9]; -0.201 in [10]; 1.31 in [11]; 3.32 in experiment [15]; 0.158 in experiment [17]. Moreover, the composite z-score in experiment [18] is -0.593; in [19], 0.859; in [20] it was -0.02. Moreover, the z-score is -3.9 (inactive) in [8]; 0.458 (inactive) in experiment [12]; -1.74 (inactive) in experiment [13]; 2.34 (inactive) in experiment [14]; 1.22 (inactive) in experiment [16].

`O=C1O[C@H](c2ccccc2)[C@H](c2ccccc2)N2[C@H]1[C@@H](C(=O)Nc1nc3ccccc3s1)[C@]1(C(=O)Nc3ccccc31)[C@H]2c1ccc(OCCO)cc1`: the composite z-score is -0.401 in experiment [1]; 0.292 in experiment [2]; -0.0734 in experiment [3]; 0.452 in experiment [4]; 1.31 in experiment [5]; 1.29 in [6]. The composite z-score was 1.11 in experiment [7]; 0.778 in experiment [9]; 0.0854 in experiment [10]; 1.31 in [11]; 1.96 in experiment [15]; -0.0446 in experiment [17]. For the same molecule, the composite z-score in [18] was 1.5; in experiment [19], 1.05; in experiment [20], 0.0162. Moreover, the z-score in experiment [8] is 3.35 (inactive); in [12] it was 1.48 (inactive); in experiment [13], 1.95 (inactive); in experiment [14] it was 3.31 (inactive); in [16], 0.0528 (inactive).
